According to the supplement of paper PMC10849652:
The full data set covers some 7,900 targets. This sample favours those with a hit. About 0.6% of all pairs of compound and target were hits.

Key:
Assay in all cases: log2 fold change, soluble protein after heating vs DMSO (PISA); higher = thermal stabilisation; K562 cells, 10 uM, 30 min; active = over 0.2 and 3.5 SD of the protein, either way, in both replicates (recomputed)
[1] = compound: C1COCCN1CCN2C3=CC=CC=C3N=C2NC(=O)C4=CC(=CC=C4)[N+](=O)[O-] [IRAK-1-4 Inhibitor I]
Method in brief: (§1)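 Thermal stability values are relative to control samples and come from duplicates. They are expressed as log2 fold changes. For measurement, K562 cells (2×10^6 cells/mL) received 10 μM compound for 30 min, and aliquots were heated for 3 min over 48°C-58°C, pooled, and extracted at 4°C in PBS with 0.5% NP-40. Soluble protein, the supernatant after 21,000xg for 90 min, was quantified by TMTpro 16plex LC-MS/MS with equalised channel sums.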

[2] = compound: C=CC(=O)N1CCC[C@@H](n2nc(-c3ccc(Oc4ccccc4)cc3)c3c(N)ncnc32)C1 [ibrutinib]
Method in brief: as §1

[3] = compound: CC(=O)c1cnc2ccc(-c3cc(Cl)c(O)c(Cl)c3)nc2c1N[C@H]1CC[C@H](CN(C)C)CC1
Method in brief: as §1

[4] = compound: CC(C)(C)Cn1c(N)nc2ccc(-c3[nH]c(C(C)(C)C)nc3-c3ccc(F)cc3)nc21 [ralimetinib]
Method in brief: as §1

[5] = compound: CC(C)(O)CC(=O)NCCn1ccc2ncnc(Nc3ccc(Oc4cccc(C(F)(F)F)c4)c(Cl)c3)c21
Method in brief: as §1

[6] = compound: CC(C)C1=C2N=C(C=C(N2N=C1)NCC3=CC=CC=C3)NCCCCCCN
Method in brief: as §1

[7] = compound: CC(C)C[C@@H](C=O)NC(=O)[C@H](CC(C)C)NC(=O)[C@H](CC(C)C)NC(=O)OCc1ccccc1
Method in brief: as §1

[8] = compound: CC(C)N(C[C@H]1O[C@@H](n2cnc3c(N)ncnc32)[C@H](O)[C@@H]1O)[C@H]1C[C@@H](CCc2nc3cc(C(C)(C)C)ccc3[nH]2)C1 [pinometostat]
Method in brief: as §1

[9] = compound: CC1=C(C(CC(=O)N1)C2=CC=C(C=C2)C(F)(F)F)C(=O)NC3=C(C=C4C(=C3)C=NN4)F
Method in brief: as §1

[10] = compound: CC1=C(C2=C(C=C1)C(=O)C3=CC=CC=C3N2CCCN)C
Method in brief: as §1

[11] = compound: CC1=C(C=C(C=C1)NC(=O)C2=CC(=CC=C2)C(C)(C)C#N)NC3=CC4=C(C=C3)N=CN(C4=O)C
Method in brief: as §1

[12] = compound: CC1=C(C=C(C=C1)NC(=O)C2=CC(=CC=C2)N(C)C)NC(=O)C3=CC=C(C=C3)O
Method in brief: as §1

[13] = compound: CC1=CC=C(C=C1)SC2=C3C=C(SC3=CN=C2)C(=O)N
Method in brief: as §1

[14] = compound: CC1=NC(=CC=C1)C2=C(N=C(N2)C(C)(C)C)C3=CC4=NC=CN=C4C=C3
Method in brief: as §1

[15] = compound: CCCCN(Cc1ccc(C(=O)NO)cc1)C(=O)Nc1ccccc1 [Nexturastat A]
Method in brief: as §1

[16] = compound: CCCS(=O)(=O)Nc1ccc(F)c(C(=O)c2c[nH]c3ncc(-c4ccc(Cl)cc4)cc23)c1F [vemurafenib]
Method in brief: as §1

[17] = compound: CCCS(=O)(=O)Nc1ccc(F)c(C(=O)c2c[nH]c3ncc(Cl)cc23)c1F
Method in brief: as §1

[18] = compound: CCCc1cc(C)[nH]c(=O)c1CNC(=O)c1cc(-c2ccnc(N3CCN(C)CC3)c2)cc2c1cnn2C(C)C
Method in brief: as §1

[19] = compound: CCN(CC)Cc1ccc2cc(COC(=O)Nc3ccc(C(=O)NO)cc3)ccc2c1 [givinostat]
Method in brief: as §1

[20] = compound: CCN(CCCOc1ccc2c(Nc3cc(CC(=O)Nc4cccc(F)c4)[nH]n3)ncnc2c1)CCOP(=O)(O)O [barasertib]
Method in brief: as §1

Measured: log2 fold change

HK2 (UniProt P52789)
Sequence of UniProt P52789 (P52789 whole entry, looked up): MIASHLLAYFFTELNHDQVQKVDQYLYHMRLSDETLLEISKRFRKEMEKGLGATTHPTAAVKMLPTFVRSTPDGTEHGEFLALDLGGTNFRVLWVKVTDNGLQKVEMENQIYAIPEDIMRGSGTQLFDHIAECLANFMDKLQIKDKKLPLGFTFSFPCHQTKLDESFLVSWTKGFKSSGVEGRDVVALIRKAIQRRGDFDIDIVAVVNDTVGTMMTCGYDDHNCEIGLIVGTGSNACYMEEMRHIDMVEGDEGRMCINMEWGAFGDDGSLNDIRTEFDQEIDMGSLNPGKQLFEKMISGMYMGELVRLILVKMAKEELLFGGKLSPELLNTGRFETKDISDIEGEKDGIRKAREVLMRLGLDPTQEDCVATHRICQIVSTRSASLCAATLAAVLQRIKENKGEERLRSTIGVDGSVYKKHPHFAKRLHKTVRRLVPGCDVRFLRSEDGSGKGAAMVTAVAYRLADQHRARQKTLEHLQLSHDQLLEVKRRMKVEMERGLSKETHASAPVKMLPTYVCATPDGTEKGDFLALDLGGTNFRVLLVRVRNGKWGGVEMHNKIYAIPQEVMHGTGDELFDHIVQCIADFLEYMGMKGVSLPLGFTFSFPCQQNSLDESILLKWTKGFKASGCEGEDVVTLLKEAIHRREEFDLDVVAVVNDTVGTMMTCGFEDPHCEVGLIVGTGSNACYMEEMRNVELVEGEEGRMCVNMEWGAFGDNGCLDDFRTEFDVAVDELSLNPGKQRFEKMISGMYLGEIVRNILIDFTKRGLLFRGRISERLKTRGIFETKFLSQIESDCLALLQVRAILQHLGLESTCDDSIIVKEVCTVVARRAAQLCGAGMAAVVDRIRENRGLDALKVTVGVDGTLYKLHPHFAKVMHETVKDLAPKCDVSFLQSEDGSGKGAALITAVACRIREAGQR
active: [11] -0.257
inactive: [1] -0.007 | [2] -0.01 | [3] -0.096 | [4] -0.037 | [5] -0.046 | [6] 0.096 | [7] -0.022 | [8] -0.001 | [9] 0.063 | [10] 0.034 | [12] -0.028 | [13] 0 | [14] 0.019 | [15] 0.017 | [16] 0.003 | [17] 0.027 | [18] -0.041 | [19] -0.016 | [20] 0.051

GTF2A1 (UniProt P52655)
Sequence of UniProt P52655 (P52655 whole entry, looked up): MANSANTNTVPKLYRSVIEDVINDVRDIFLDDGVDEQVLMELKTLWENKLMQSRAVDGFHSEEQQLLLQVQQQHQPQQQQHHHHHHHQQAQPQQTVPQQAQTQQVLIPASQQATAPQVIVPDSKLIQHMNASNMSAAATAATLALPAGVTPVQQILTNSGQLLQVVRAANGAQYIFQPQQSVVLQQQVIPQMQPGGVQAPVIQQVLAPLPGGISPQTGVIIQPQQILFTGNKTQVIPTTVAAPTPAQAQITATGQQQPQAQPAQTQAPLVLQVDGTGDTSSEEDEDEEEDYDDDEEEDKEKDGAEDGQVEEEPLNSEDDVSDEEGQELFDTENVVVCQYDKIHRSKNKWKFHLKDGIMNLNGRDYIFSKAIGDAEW
active: [10] -0.415
inactive: [1] 0.068 | [2] 0.03 | [3] 0.013 | [4] -0.142 | [5] -0.106 | [6] 0.022 | [7] -0.06 | [8] 0.035 | [9] 0.014 | [11] -0.086 | [12] -0.05 | [13] -0.023 | [14] -0.006 | [15] 0.077 | [16] 0.005 | [17] -0.057 | [18] -0.011 | [19] -0.01 | [20] 0.021

FDXR isoform 7 (UniProt P22570)
active: [5] -0.27
inactive: [1] 0.031 | [2] 0.046 | [3] -0.086 | [4] -0.015 | [6] -0.091 | [7] 0.015 | [8] -0.024 | [9] -0.033 | [10] 0.125 | [11] -0.011 | [12] -0.078 | [13] -0.039 | [14] 0.072 | [15] -0.07 | [16] 0.02 | [17] 0.024 | [18] 0.059 | [19] -0.021 | [20] 0.035

GTF2E1 (UniProt P29083)
inactive: [1] -0.048 | [2] -0.06 | [3] -0.051 | [4] -0.018 | [5] -0.178 | [6] -0.147 | [7] 0.016 | [8] -0.046 | [9] 0.003 | [10] -0.007 | [11] -0.005 | [12] -0.057 | [13] 0.011 | [14] 0.115 | [15] 0.024 | [16] 0.05 | [17] 0.082 | [18] -0.006 | [19] 0.091 | [20] 0.166

FIZ1 (UniProt Q96SL8)
Sequence of UniProt Q96SL8 (Q96SL8 whole entry, looked up): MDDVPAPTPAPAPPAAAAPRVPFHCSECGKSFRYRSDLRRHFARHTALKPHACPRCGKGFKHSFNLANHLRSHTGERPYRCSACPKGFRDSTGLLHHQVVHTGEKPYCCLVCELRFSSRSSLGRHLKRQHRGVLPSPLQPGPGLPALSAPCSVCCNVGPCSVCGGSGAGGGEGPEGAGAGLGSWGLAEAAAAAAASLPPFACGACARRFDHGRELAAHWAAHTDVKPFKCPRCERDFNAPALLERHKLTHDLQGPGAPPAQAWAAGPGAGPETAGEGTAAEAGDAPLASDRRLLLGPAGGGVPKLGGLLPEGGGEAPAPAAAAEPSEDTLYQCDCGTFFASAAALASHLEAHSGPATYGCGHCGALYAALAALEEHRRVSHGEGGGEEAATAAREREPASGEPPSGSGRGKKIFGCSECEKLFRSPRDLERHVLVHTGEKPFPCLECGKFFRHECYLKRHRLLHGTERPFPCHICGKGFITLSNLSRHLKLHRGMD
inactive: [1] -0.14 | [5] 0.017 | [8] 0.123 | [9] 0.121 | [11] -0.164 | [14] -0.047 | [15] 0.102 | [16] 0.13 | [18] -0.022

FAT1 (UniProt Q14517)
active: [4] -0.448
inactive: [1] 0.028 | [2] 0.151 | [5] 0.01 | [6] 0.162 | [7] 0.683 | [8] -0.095 | [9] 0.019 | [10] 0.091 | [11] -0.036 | [12] -0.218 | [13] -0.029 | [14] 0.053 | [15] 0.104 | [16] -0.199 | [17] -0.051 | [18] -0.067 | [19] 0.044 | [20] 0.045

GTF3A (UniProt Q92664)
Sequence of UniProt Q92664 (Q92664 whole entry, looked up): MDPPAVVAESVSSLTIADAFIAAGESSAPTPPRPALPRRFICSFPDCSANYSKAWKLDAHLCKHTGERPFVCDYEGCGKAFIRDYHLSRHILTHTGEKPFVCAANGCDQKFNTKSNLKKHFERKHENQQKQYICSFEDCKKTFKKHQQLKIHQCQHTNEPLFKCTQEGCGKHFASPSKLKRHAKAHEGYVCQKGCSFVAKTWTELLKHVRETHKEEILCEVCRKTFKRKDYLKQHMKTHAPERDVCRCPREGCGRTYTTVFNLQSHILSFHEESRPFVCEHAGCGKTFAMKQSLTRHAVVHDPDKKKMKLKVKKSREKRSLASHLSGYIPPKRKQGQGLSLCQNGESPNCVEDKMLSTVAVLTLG
inactive: [1] 0.034 | [2] -0.013 | [3] 0.065 | [5] -0.084 | [6] -0.036 | [8] 0.004 | [9] 0.249 | [10] 0.107 | [11] 0.074 | [13] 0.09 | [14] 0.125 | [15] -0.054 | [16] -0.075 | [17] 0.078 | [18] -0.035 | [19] -0.048 | [20] -0.053

FUNDC1 (UniProt Q8IVP5)
Sequence of UniProt Q8IVP5 (Q8IVP5 whole entry, looked up): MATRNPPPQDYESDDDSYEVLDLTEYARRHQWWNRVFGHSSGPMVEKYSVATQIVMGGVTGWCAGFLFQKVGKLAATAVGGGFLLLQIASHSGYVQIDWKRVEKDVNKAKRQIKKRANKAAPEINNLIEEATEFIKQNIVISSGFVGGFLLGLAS
inactive: [2] -0.023 | [11] 0.007 | [13] 0.118 | [17] -0.013 | [18] -0.285 | [20] 0.052

GPD1 (UniProt P21695)
Sequence of UniProt P21695 (P21695 whole entry, looked up): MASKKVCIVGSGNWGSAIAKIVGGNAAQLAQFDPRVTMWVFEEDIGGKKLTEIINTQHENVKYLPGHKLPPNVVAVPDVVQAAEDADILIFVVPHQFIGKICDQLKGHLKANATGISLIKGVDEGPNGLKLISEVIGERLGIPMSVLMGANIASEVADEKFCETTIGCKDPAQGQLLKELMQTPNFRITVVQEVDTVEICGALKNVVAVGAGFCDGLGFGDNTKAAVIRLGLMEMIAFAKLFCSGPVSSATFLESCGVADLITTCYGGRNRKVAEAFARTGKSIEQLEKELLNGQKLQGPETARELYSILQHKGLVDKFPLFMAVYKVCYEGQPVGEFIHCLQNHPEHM
active: [15] 0.653
inactive: [2] 0.059 | [3] -0.066 | [4] -0.141 | [5] 0.079 | [6] 0.268 | [7] -0.051 | [9] 0.096 | [10] 0.009 | [11] 0.011 | [12] -0.046 | [13] 0.021 | [16] 0.02 | [17] -0.042 | [18] -0.34 | [19] 0.514 | [20] 0.062

HSPA8 (UniProt E9PN89)
inactive: [1] -0.032 | [2] -0.069 | [3] -0.145 | [5] 0.127 | [6] 0.085 | [8] -0.004 | [9] 0.07 | [10] 0.043 | [11] -0.158 | [13] -0.261 | [14] -0.144 | [15] -0.019 | [16] -0.276 | [17] -0.507 | [18] -0.689 | [19] 0.182 | [20] 0.03

GSE1 (UniProt Q14687)
Sequence of UniProt Q14687 (Q14687 whole entry, looked up): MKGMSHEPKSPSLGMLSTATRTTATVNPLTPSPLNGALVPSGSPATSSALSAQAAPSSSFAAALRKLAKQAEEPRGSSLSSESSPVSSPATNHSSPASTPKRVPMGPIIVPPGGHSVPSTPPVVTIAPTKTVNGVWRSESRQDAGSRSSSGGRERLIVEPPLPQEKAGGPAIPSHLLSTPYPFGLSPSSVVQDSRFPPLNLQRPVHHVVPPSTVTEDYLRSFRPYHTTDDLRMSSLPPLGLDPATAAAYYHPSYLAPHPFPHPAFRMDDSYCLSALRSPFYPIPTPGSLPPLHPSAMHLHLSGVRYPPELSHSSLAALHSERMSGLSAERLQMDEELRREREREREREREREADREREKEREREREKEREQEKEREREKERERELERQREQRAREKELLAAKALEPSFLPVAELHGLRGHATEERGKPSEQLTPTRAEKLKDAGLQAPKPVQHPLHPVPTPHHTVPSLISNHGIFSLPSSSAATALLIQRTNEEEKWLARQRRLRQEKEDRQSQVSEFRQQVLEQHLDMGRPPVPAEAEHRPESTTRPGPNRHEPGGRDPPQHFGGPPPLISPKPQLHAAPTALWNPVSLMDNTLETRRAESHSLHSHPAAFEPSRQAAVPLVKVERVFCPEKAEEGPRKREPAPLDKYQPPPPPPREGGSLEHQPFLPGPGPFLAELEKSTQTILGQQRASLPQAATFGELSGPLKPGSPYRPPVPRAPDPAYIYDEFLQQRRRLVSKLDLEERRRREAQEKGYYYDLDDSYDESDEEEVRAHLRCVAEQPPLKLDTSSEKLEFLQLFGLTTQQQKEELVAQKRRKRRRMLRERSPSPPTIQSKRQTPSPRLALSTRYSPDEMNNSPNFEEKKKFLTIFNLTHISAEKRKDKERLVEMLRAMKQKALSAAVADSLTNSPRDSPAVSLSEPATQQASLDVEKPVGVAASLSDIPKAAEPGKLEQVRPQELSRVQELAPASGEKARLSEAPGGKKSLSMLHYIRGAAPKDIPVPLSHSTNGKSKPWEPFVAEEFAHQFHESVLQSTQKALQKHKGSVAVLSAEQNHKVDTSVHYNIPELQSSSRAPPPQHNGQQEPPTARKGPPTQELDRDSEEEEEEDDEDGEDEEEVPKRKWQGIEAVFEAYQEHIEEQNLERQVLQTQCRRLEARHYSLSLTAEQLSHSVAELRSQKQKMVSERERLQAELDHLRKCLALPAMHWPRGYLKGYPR
inactive: [2] 0.057 | [4] -0.065 | [7] 0.003 | [9] 0.044 | [12] 0.071 | [16] -0.13 | [20] 0.232

IDH3A isoform 2 (UniProt P50213)
inactive: [1] 0.196 | [2] 0.008 | [3] -0.004 | [6] 0.153 | [8] 0.011 | [9] -0.033 | [10] 0.059 | [14] -0.083 | [19] 0.175 | [20] -0.012

HBZ, A0A494C057
inactive: [2] 0.284 | [6] -0.054 | [9] -0.145 | [18] 0.051 | [19] 0.109 | [20] 0.013

FGG (UniProt P02679)
Sequence of UniProt P02679 (P02679 whole entry, looked up): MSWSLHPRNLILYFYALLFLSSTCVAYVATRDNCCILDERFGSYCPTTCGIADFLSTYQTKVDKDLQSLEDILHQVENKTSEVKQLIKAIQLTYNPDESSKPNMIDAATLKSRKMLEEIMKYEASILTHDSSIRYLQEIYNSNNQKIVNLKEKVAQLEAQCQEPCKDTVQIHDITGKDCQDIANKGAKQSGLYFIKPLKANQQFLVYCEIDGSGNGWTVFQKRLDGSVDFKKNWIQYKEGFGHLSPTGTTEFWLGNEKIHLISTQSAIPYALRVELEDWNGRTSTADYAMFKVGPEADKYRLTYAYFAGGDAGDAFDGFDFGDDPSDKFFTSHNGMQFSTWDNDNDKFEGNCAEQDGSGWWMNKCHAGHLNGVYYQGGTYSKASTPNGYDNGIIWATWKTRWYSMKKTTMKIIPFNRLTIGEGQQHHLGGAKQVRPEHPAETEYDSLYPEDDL
inactive: [4] -0.048 | [7] 0.231 | [12] 0.067 | [13] -0.093 | [17] -0.214

GNL3 (UniProt Q9BVP2)
Sequence of UniProt Q9BVP2 (Q9BVP2 whole entry, looked up): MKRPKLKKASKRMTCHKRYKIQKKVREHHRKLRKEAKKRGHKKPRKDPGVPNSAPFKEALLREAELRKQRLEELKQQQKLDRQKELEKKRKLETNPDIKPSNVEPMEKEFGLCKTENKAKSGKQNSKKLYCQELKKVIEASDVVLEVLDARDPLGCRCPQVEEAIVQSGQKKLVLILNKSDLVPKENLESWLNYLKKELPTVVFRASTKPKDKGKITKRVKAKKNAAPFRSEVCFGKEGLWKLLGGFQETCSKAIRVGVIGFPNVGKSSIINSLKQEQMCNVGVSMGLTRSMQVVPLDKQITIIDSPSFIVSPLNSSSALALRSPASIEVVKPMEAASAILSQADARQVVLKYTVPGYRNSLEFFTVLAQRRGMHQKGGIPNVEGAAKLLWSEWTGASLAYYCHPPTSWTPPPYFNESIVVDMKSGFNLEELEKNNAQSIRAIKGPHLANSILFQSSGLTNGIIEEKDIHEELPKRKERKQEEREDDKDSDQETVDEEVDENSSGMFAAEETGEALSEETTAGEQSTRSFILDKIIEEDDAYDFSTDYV
active: [15] 0.491
inactive: [2] 0.047 | [3] 0.012 | [5] -0.007 | [9] 0.029 | [10] 0.066 | [11] 0.002 | [16] -0.12 | [18] -0.307 | [20] 0.079

GINS2 (UniProt Q9Y248)
inactive: [1] 0 | [2] -0.033 | [4] 0.024 | [5] -0.02 | [6] -0.081 | [7] -0.042 | [8] -0.067 | [9] -0.057 | [10] 0.113 | [11] 0.136 | [12] -0.168 | [13] 0.099 | [14] 0.147 | [15] 0.174 | [16] 0.102 | [17] 0.029 | [18] 0.021 | [19] -0.038 | [20] 0.053

FMR1 (UniProt Q06787)
inactive: [1] 0.091 | [4] 0.036 | [6] 0.149 | [7] 0.056 | [8] 0.153 | [11] -0.023 | [12] 0.036 | [13] -0.066 | [14] -0.163 | [17] -0.094 | [18] -0.068 | [19] -0.203

FAT2 (UniProt Q9NYQ8)
inactive: [1] 0.103 | [2] 0.107 | [4] 0.182 | [5] -0.149 | [6] -0.002 | [7] 0.225 | [8] 0.051 | [10] 0.132 | [12] -0.035 | [13] -0.113 | [14] -0.114 | [15] 0.456 | [16] -0.002 | [17] 0.009 | [18] -0.333 | [19] 0.119 | [20] 0.069

HEATR3 (UniProt Q7Z4Q2)
inactive: [1] -0.08 | [2] 0.006 | [4] 0.07 | [5] -0.125 | [7] -0.137 | [8] -0.032 | [9] 0.216 | [10] -0.196 | [11] 0.004 | [12] 0.116 | [13] 0.034 | [14] 0.047 | [15] 0.016 | [16] 0.007 | [17] 0.082 | [18] -0.067 | [19] 0.069 | [20] 0.144
active: [6] -0.319

IGF2 isoform 3 (UniProt P01344)
inactive: [1] 0.066 | [6] -0.104 | [8] -0.107 | [14] 0.136 | [16] 0.073 | [19] -0.148

FRA10AC1 isoform 3 (UniProt Q70Z53)
inactive: [1] 0.005 | [2] -0.014 | [3] 0.024 | [5] -0.024 | [6] 0.169 | [8] 0.001 | [9] -0.03 | [10] -0.201 | [11] -0.068 | [13] 0.04 | [14] 0.041 | [15] -0.096 | [16] 0.104 | [17] 0.001 | [18] -0.001 | [19] 0.052 | [20] -0.002

H3-3A (UniProt P84243)
active: [10] 0.656
inactive: [2] -0.016 | [6] -0.07 | [9] -0.004 | [11] -0.205 | [13] 0.078 | [16] 0.149 | [17] 0.102 | [18] 0.118 | [19] 0.267 | [20] 0.101
